Assay results taken from the supplement of paper PMC10105736.
Values without a mark were called inactive.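 How the source made its calls: active = MAPPIT score above the 99th percentile of random reference set scores in the same batch; inactive = at or below it.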

Legend:
Experiment in all cases: MAPPIT interaction score (arbitrary units); higher = stronger binary interaction signal, active = hit call of the paper
RpS29 = conditions: pair source set: RRS
RpS3 = conditions: MAPPIT configuration: N-N; pair source set: Curagen_low_conf
msl-3 = conditions: MAPPIT configuration: N-N; pair source set: DPIM
RpS5a = conditions: MAPPIT configuration: N-N; pair source set: Curagen_high_conf
Rpn6 = conditions: pair source set: Lit-BM-16
Rpt2 = conditions: MAPPIT configuration: N-N; pair source set: screen_1
Rtnl1 = conditions: MAPPIT configuration: N-N; pair source set: screen_2
[1] = substrate: SNCF; conditions: MAPPIT configuration: N-N; pair source set: DPIM
Sarm = conditions: MAPPIT configuration: N-N; pair source set: Curagen_low_conf
Sas10 = conditions: MAPPIT configuration: N-N; pair source set: Finley_Y2H
grau = conditions: MAPPIT configuration: N-N; pair source set: Lit-BM-16
Sce = conditions: MAPPIT configuration: N-C; pair source set: Lit-BM-16
ScpX = conditions: MAPPIT configuration: N-N; pair source set: Curagen_high_conf
SelR = conditions: MAPPIT configuration: N-N; pair source set: Curagen_high_conf
Sfp84E = conditions: pair source set: RRS
alc = conditions: MAPPIT configuration: N-N; pair source set: Lit-BS-16
robl62A = conditions: MAPPIT configuration: N-N; pair source set: RRS
Shmt = conditions: MAPPIT configuration: N-N; pair source set: Curagen_high_conf
Sid = conditions: MAPPIT configuration: N-N; pair source set: Curagen_high_conf
Xbp1 = conditions: MAPPIT configuration: N-N; pair source set: Curagen_low_conf
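Further: HEK293T cells with Epo stimulation, STAT-responsive firefly luciferase reporter, fold induction versus unstimulated cells divided by the larger fold induction of two negative controls lacking either bait or prey.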

B1: Cog8 (protein)
chain: MDFPDKMDLENERVLKLIFPDGVPDNLRGNPELDNYLAKLGTCKVEQLKKEQTRLAEEARTILEQTQDLAISNYRTFITTAENSRSIFSEFLRSEQQLDTLVSKLPDLSVQCERFLQDSAELNEQRRLNSITLQKNAQLLEVLELPQLMERCIREGRYEEALELAAYATRLGQHQGHIPVVTSIVRSVEALWHNMLVQLVAQLRTDLQLPKCLQIVGYLRRMQAFGDNELRLKFLQARDAWLTSCLEAIPTADAQQHLSKTIEITRINLFNIITQYRAIFPEDEGTLKTQSSLRPLQGVSCNGDRLFQAWLHNKISDFLQTLERDLQLGVGSVETVLGQCMYFGLSFSRVGADFRALMAPIFVGVIRRRFESSVEQVDEQFERELERFTLINKVALHSHARKQVDPEQESYAPPEALLDFYPLAALCNGYLSALNELRLCAPLALATDVTRCLQHSLQQAAQRVLAFYRQEQQAFAGSEREAFVRLCSCLAYDLVPYIQRCIHGVFPPQSLTVHLGISLLQLEQQQLTYLQQTRILEPLKHLLPTKALVQPQDKVMEAKPSAGVPVTAEG
MAPPIT interaction score (RpS29; MAPPIT configuration: N-C): 0.627
MAPPIT interaction score (RpS29; MAPPIT configuration: N-N): -0.265

B2: mts (protein)
chain: MEDKATTKDLDQWIEQLNECNQLTETQVRTLCDKAKEILSKESNVQEVKCPVTVCGDVHGQFHDLMELFRIGGKSPDTNYLFMGDYVDRGYYSVETVTLLVALKVRYRERITILRGNHESRQITQVYGFYDECLRKYGNANVWKYFTDLFDYLPLTALVDGQIFCLHGGLSPSIDSLDHIRALDRLQEVPHEGPMCDLLWSDPDDRGGWGISPRGAGYTFGQDISETFNNTNGLTLVSRAHQLVMEGYNWCHDRNVVTIFSAPNYCYRCGNQAALMELDDSLKFSFLQFDPAPRRGEPHVTRRTPDYFL
MAPPIT interaction score (RpS3): 0.284
MAPPIT interaction score (msl-3): 1.55

B3: Vm32E (protein)
chain: MQIVALTLVAFVAIAGASCPYAAPAPAYSAPAASSGYPAPPCPTNYLFSCQPNLAPAPCAQEAPAYGSAGAYTEQVPHYVGSPNREQLQQFHQRIGMAALMEELRGLGQGIQGQQY
MAPPIT interaction score (RpS5a): 0.177

B4: alien (protein)
chain: MSDNDDDFMCDDDEDYGLEYSEDSNSEPDVDLENQYYNSKALKEEEPKAALASFQKVLDLENGEKGEWGFKALKQMIKINFRLCNYDEMMVRYKQLLTYIKSAVTRNHSEKSINSILDYISTSKNMALLQNFYETTLDALRDAKNDRLWFKTNTKLGKLYFDRSDFTKLQKILKQLHQSCQTDDGEDDLKKGTQLLEIYALEIQMYTVQKNNKKLKALYEQSLHIKSAIPHPLIMGVIRECGGKMHLREGEFEKAHTDFFEAFKNYDESGSPRRTTCLKYLVLANMLMKSGINPFDSQEAKPYKNDPEILAMTNLVNSYQNNDINEFETILRQHRSNIMADQFIREHIEDLLRNIRTQVLIKLIRPYKNIAIPFIANALNIEPAEVESLLVSCILDDTIKGRIDQVNQVLQLDKINSSASRYNALEKWSNQIQSLQFAVVQKMA
MAPPIT interaction score (Rpn6; MAPPIT configuration: N-C): 4.99 (active)
MAPPIT interaction score (Rpn6; MAPPIT configuration: N-N): 0.207

B5: CG12096 (protein)
chain: MEMEDNWWVTKLKALESKPQRLDALTAMNSAIAKEAALPRQIIERLLTTDQLYDCANPAADSHVPKDQAVDVTLELLCHCLDQLAMDTADEQLSSLLRRGLTHSNPALRAQVLASLFKKLLRQLTVGQVLTLPNNELIFLILDELKQPDTQSTSLAINILSIVLPQRISNADVQAKLVQLLKQNEIVRCRAYELAVVLAKKSATLLSDVTFILDAALSELDNDDVLLQASVMELLVPLAEQNHGLSYMERRRVLDIISYRVQRVEEHPLDALLVPSIMKFFGKISVYQPLKIIGGYPHMLACLFMQLQSEDESILPTAMDTLANLATTPQGKILLNMHFSGAMEKSFKKYGSHTKKLSAHIKKRLLNSLDVIYDFKTPPATEIINIGKNWYECFAGGAHANIIMDLINTPFPDLQMAALSFLKTICKYNWGIVALKNTGGAVEFLLSRQKDLHRDIKYMKWQIMEILSASAEFSPTETIRFTAYVNEGPYHVQADLDVATEPQGNA
MAPPIT interaction score (Rpt2): 5.01 (active)

B6: rush (protein)
chain: MVDRLVNSEANTRRIASVENCFGSSGVPLAMQGRVLVGEGVLTKMCRKRPKSRQFFLFNDILVYGNIVIGKKKYNKQHIMPLEEVSLESIADNQTYRNGWYIRTTTKSFVVFAATSTEKQEWMAHINKCVEDLLRKSGKKPVENHAAVWVPDTDASVCMHCKKTQFTFIQRRHHCRNCGAVVCAGCSAKKFLLPQQSTKALRVCDACYERLKHVPSSLGSGEDSAAATGAASGNKLNTTAGDSSNDEDSDEETASPGGESHDEPRFYGDNSVLSAVEDSSTITSPSSATTGSLEAPQVTPSVQSSPAAVATTGSHC
MAPPIT interaction score (Rtnl1): -0.205

B7: SmD2 (protein)
chain: MALVKPKSELTPEELARQEEEEFNTGPLSVLTQSVKNNTQVLINCRNNKKLLGRVKAFDRHCNMVLENVKEMWTELPRTGKGKKKVKPVNKDRFISKMFLRGDSVILVLRNPLATAAGK
MAPPIT interaction score [1]: 0.49

B8: mRpL24 (protein)
chain: MRLTQYLASKLKNFSNLPKEYIERSKKQVYWQTPKEINYLPRTVERKRFRYTTNRSWTGQFRQQNMPGTVRRKVLVEPIEDWSFFRGDRIEVLVGKDKGKQGIVTQVIPERNWVIVEGLNWHYRKVGGEKEFPGIIIKSEAPLHVTKDIRLVDPSDLQGTDFEWRFTEEGEKVRVSLRSGRIIPIPETNNQTHDYKTPNAYIEREKDTPGAVVGEITFQPKLSTFEMDIMEEMGIKEERTPVKSYWY
MAPPIT interaction score (Sarm): 0.785

B9: CG7137 (protein)
chain: MKPFEVPPWEEGADIIEFEPVNPSGNGVAAKKKPKKKKPKKKKAAVPNENLNVNKAAEKFTYRQGRGPLAPPQDSSDDDYEDVEDGIRAMHKVKSGRIEKQRPPTQATKGGKKELKLKPELAQAALEAMEATSSTTPAANSLASKLQSELLGGRFRYINEQLYSTTSRKAEALFRKDSSAFEAYHAGYRQQVEKWPINPLNRIIKTIKKIPKTAIIGDFGCGEGKLAQSVPNKVYSMDLVAARSDIIACNITDTPLQARTLDVAVYCLSLMGTDLNEFFLEANRVLKLHGTVYIAEIQSRFQDVREFVRCLNACGFDLNKKDVAVNYFYFFQFKKMRHVPKNTKMKAFSLKPCLYRKR
MAPPIT interaction score (Sas10): 0.356
MAPPIT interaction score (grau): 0.26

B10: ord (protein)
chain: MYGETTLNKNHVIKFIKLKINNCLGCDEVEINFSKADNVHIIIYSLVTDMAKDLPAVTPVAQAILLLCSLTYPDSDSLETIPQLKIGKGSVSMSFKVYPVNKEEETEPESESDLDEGPSTSKQALERMVQRAERKAKEASTRNVHSKGIYVNVERRFDMYFALDTVSYYINGGKRQSCPLPEFHAKFFVRPQHSINLLRQLHEKCSGNWLKVIQSDGDGDAFKKFKDPDSPFETFVKLFESNPIKPNDMMGKLAKTCLHVNEAVRLTEREFILEVFNQVRHIFEYITAQEYTVWFLVPCLGDKDQLRSKTLEDFDLTKVRTSIRRAGDTSNIWWDHTDHNIKDILLVAFQLDLATHVNQSVLVISHLETLAEFSTMQYVTAFFMNDFYAKKNTEPKWICHRYLERIIDVALFLGVIVIIEYPSAFTLLQEGRHLIKCFQKENADSSRTSQWEIFEDVVKENESDLEFLKEAVGKVQQNV
MAPPIT interaction score (Sce): 2.19

B11: CG32486 (protein)
chain: MSVESSSSAVQQPPSSSNLPLLGDNQAVATTSSASSASSSSTSSSSSSVGGGNVVGVPLDTQGSGEPPAKKQLLDGGGGGATSSSGSSLLSSAAAASGMHEKLAHRISNALCCAVCLDLPKTAMYQCQMGHLMCAACFTHLLADGRLRDQIATCPNCRVEISKSTASRNLAVEKAASELPSECQFCNKEFPYKSLERHEQHECQERPTKCKYHRIGCQWRGPYHETNEHERNCLHPQKSGYEVMAALEAHDDRIKEEKKMFNTLIDLLSYEKIIFNDLQMKPYRTDEYVHKLFYETARFSAFNQQWVVKARINNSQRDPHQSNERTITYQLILKTKTSTPMSIHFFALKGPFSDMKVSTQIYKHEFTETSTESEYYVLPLPDGVGGSGSSECNRMLANKGINFRLLMFLLNK
MAPPIT interaction score (ScpX): 4.53 (active)

B12: CG11899 (protein)
chain: MVINFAAGPAKLPEEVLKEVQENLVNCNGSGISVMEMSHRSSNYAKIHDATISDLRELLNVPSNYKILLMQGGGTGQFAAVALNLIGKTGTADYVITGSWSAKAAKEAAQYGTVNAVLPKLAKYTTVPRQETWKLDPNASYVYYCDNETVEGVEFDFVPEVPAGVPLVADMSSNFLSRPFDVSKFGVIYAGAQKNIGPAGTTVIIVRDDLIGKHLKITPSILNFEQMDKNNSLLNTPPTFGIYVMGLVFKWIKRNGGVAGMAKLAAAKSKLIYDTINQSNGFYYCPVDVNVRSRMNVPFRIGSASGDDALEKEFLSKAEAEGMIQLKGHRSVGGIRASLYNAVTLAETQQLANLMLAFYKNNKN
MAPPIT interaction score (SelR): 0.998

B13: Adi1 (protein)
chain: MVQVWYMDTEETDQRLEHHRNPPAYLELDDLYQKTGVEYFKINADEYQSDNTLTELRAKRGYTYDDEITCSEKCLPDYANKLKAFFTEHLHTDEEIRLILEGSGYFDVRDNEDNWLRIKVVKGDLIIIPAGIYHRFTLDTNNFIRTRRYFVGEPVWAPHNRPADEMDCRKSYIKHQSENFVQFNKV
MAPPIT interaction score (Sfp84E; MAPPIT configuration: N-C): 0.249
MAPPIT interaction score (Sfp84E; MAPPIT configuration: N-N): 0.123
MAPPIT interaction score (alc): 0.0614
MAPPIT interaction score (robl62A): 2.17

B14: Pka-R2 (protein)
chain: MSSDSSRRIQVPEELKEVLLQFSISFLVEQPPDVIDYAVEYFTKLQSERPSVSHTDQSTDDQLSVNSQDADAEPPVMASSRRKSVFAEAYDPEADDDDDGATAVFPKTDEQRARLVESVKNVLLFRSLEKEQMNQVLDAMFERKVQPGDFIIRQGDDGDNFYVIESGVYKVYINDKHINTYNHTGLFGELALLYNMPRAATVQAETSGLLWAMDRQTFRRILLKSAFRKRKMYEELLNSVPMLKALQNYERMNLADALVSKSYDNGERIIKQGDAADGMYFIEEGTVSVRMDQDDAEVEISQLGKGQYFGELALVTHRPRAASVYATGGVVKLAFLDVKAFERLLGPCMDIMKRNIDDYESQLVKIFGSKNNITDTR
MAPPIT interaction score (Shmt): 0.452

B15: Pep (protein)
chain: MVSVKVNGNPQNRLVNNAKVNGNMAFRGNQNRNRNFGGGNNNYGGPMGANRMGGMNMSPWESQNPGGGQFGNNMRQGGGQMNAQAINLANNLLNNLFRNQNPPSLLDLPRGGGGMGNRNQRGGPMVSRGGGAGNRLNNRRGQGGGFQNRGATGSGPKPPPKQGGGGIRKQNAFDRAKKLLAKNANQNKKKEPTPGEKKIESPTKESPYASVPNDMFYCHLCKKHMWDANSFENHIKGRTHLMMREGIEESYRLKANMIRQEAKIAEQLKSIEFDRLKRMGKSKQRQLDYCTMCDLNFHGHISTHRKSEGHLQLKKFLHPKCIECNKEFATRIDYDTHLLSAEHLKKAAENNTKVGERKRQTLPISTEEEETRDLRLPQKRKKKPVKKEGEAADGEAKKEGAGDGEGAEGDEAEGEEAKEGEEAADETKEGDELNESQEEEEVALPVDPEDCILDFNDGDEIPSEVDTRLPKYNWQRAVGPGLISKLECYECSVCSKFFDTEVTAEIHSRTATHHRNFLKFINEKSSDTKIAQKRAAAALEENERKKRKVEEAEAPAAEGAAEETTEGAEGELYDPSEATGDDEDVEMVDDNAEGEGEGEGDEEAEAEVEEDGAGQDNGEEEMEAQEEEGQEGEQEPEPEPAPVQTPAPAEPAPPAKTPAKTPTKAAAPAAVASPAAAATSADASPSPAKKATPARAAAGAKATPQRQRARGRYNRY
MAPPIT interaction score (Sid): -0.865
MAPPIT interaction score (Xbp1): -0.182
